Common to all, as to experiment: PBM; 200 nM protein, PBS
What all share (settings): dsDNA, one strand shown

Test [1] concerns the target T1, SIX6 (Homo sapiens, UniProt O95475 114-200, L167I).
T1 sequence: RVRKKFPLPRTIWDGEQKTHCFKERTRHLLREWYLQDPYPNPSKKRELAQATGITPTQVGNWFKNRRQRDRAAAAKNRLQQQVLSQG

In test [2] the target is T2, SIX6 (Homo sapiens, UniProt O95475 114-200, L143V).
T2 sequence: T1 sequence with L30V, I54L

The target of test [3] is T3, SIX6 (Homo sapiens, UniProt O95475 114-200, H141N).
T3 sequence: T1 sequence with H28N, I54L

The target in test [4] is T4, SIX6 (Homo sapiens, UniProt O95475 114-200, T165P).
T4 sequence: T1 sequence with T52P, I54L

Test [5] has as its target T5, SIX6 (Homo sapiens, UniProt O95475 114-200, L167M).
T5 sequence: T1 sequence with I54M

Test [6] addresses T6, SIX6 (Homo sapiens, UniProt O95475 114-200, L143M).
T6 sequence: T1 sequence with L30M, I54L

For test [7], the target named is T7, SIX6 (Homo sapiens, UniProt O95475 114-200, L143I).
T7 sequence: T1 sequence with L30I, I54L

The target of test [8] is T8, SIX6 (Homo sapiens, UniProt O95475 114-200, T165G).
T8 sequence: T1 sequence with T52G, I54L

The target of test [9] is T9, SIX6 (Homo sapiens, UniProt O95475 114-200, T139Q).
T9 sequence: T1 sequence with T26Q, I54L

In test [10] the target is T10, SIX6 (Homo sapiens, UniProt O95475 114-200, T165A).
T10 sequence: T1 sequence with T52A, I54L

The target of test [11] is T11, SIX6 (Homo sapiens, UniProt O95475 114-200, L167V).
T11 sequence: T1 sequence with I54V

For test [12], the target named is T12, SIX6 (Homo sapiens, UniProt O95475 114-200).
T12 sequence: T1 sequence with I54L

Test [13] addresses T13, SIX6 (Homo sapiens, UniProt O95475 114-200, T165I).
T13 sequence: T1 sequence with T52I, I54L

Test [14] addresses HOXA2 (Homo sapiens, UniProt O43364 129-215, R185T).
Test [15] has as its target HOXA2 (Homo sapiens, UniProt O43364 129-215, R185K).
Test [16] has as its target HOXA2 (Homo sapiens, UniProt O43364 129-215, Y150S).
Test [17] concerns the target HOXA2 (Homo sapiens, UniProt O43364 129-215).

Positions count from the first letter of the chain named.

HOXA2 (Homo sapiens, UniProt O43364 129-215, R185K), sequence (O43364 129-215 R185K): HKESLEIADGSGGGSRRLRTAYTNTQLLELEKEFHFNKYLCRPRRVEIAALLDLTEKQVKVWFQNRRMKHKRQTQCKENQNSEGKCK
HOXA2 (Homo sapiens, UniProt O43364 129-215, R185T), sequence (O43364 129-215 R185T): as the sequence (O43364 129-215 R185K) above, with K57T counted along it
HOXA2 (Homo sapiens, UniProt O43364 129-215, Y150S), sequence (O43364 129-215 Y150S): as the sequence (O43364 129-215 R185K) above, with Y22S, K57R counted along it
HOXA2 (Homo sapiens, UniProt O43364 129-215), sequence (O43364 129-215): as the sequence (O43364 129-215 R185K) above, with K57R counted along it

For CCCAGCCG, the binding signal in the test with SIX6 [1] is 9.06 upbm affinity estimate (log intensity, higher = more binding, comparable within an allelic series); with SIX6 [2], 8.82 upbm affinity estimate (log intensity, higher = more binding, comparable within an allelic series); with SIX6 [3], 9.12 upbm affinity estimate (log intensity, higher = more binding, comparable within an allelic series); with SIX6 [4], 8.84 upbm affinity estimate (log intensity, higher = more binding, comparable within an allelic series); with SIX6 [5], 9.01 upbm affinity estimate (log intensity, higher = more binding, comparable within an allelic series); in the test with SIX6 [6] it was 8.87 upbm affinity estimate (log intensity, higher = more binding, comparable within an allelic series). For the same sequence, the binding signal in the test with SIX6 [7] is 8.92 upbm affinity estimate (log intensity, higher = more binding, comparable within an allelic series); in the test with SIX6 [8], 9.07 upbm affinity estimate (log intensity, higher = more binding, comparable within an allelic series); with SIX6 [9], 9.24 upbm affinity estimate (log intensity, higher = more binding, comparable within an allelic series); with SIX6 [10] it was 9.06 upbm affinity estimate (log intensity, higher = more binding, comparable within an allelic series); with SIX6 [11], 8.98 upbm affinity estimate (log intensity, higher = more binding, comparable within an allelic series); in the test with SIX6 [12] it was 9.03 upbm affinity estimate (log intensity, higher = more binding, comparable within an allelic series). In the test with SIX6 [13], the binding signal was 9.05 upbm affinity estimate (log intensity, higher = more binding, comparable within an allelic series).
Turning to AGCGCCCG, the binding signal in the test with SIX6 [1] was 9.03 upbm affinity estimate (log intensity, higher = more binding, comparable within an allelic series); in the test with SIX6 [2], 8.99 upbm affinity estimate (log intensity, higher = more binding, comparable within an allelic series); in the test with SIX6 [3], 9.03 upbm affinity estimate (log intensity, higher = more binding, comparable within an allelic series); with SIX6 [4] it was 9.05 upbm affinity estimate (log intensity, higher = more binding, comparable within an allelic series); with SIX6 [5], 9.04 upbm affinity estimate (log intensity, higher = more binding, comparable within an allelic series); in the test with SIX6 [6] it was 9.02 upbm affinity estimate (log intensity, higher = more binding, comparable within an allelic series). Further, the binding signal with SIX6 [7] is 8.98 upbm affinity estimate (log intensity, higher = more binding, comparable within an allelic series); in the test with SIX6 [8] it was 8.98 upbm affinity estimate (log intensity, higher = more binding, comparable within an allelic series); with SIX6 [9] it was 8.94 upbm affinity estimate (log intensity, higher = more binding, comparable within an allelic series); with SIX6 [10], 8.98 upbm affinity estimate (log intensity, higher = more binding, comparable within an allelic series); with SIX6 [11], 8.97 upbm affinity estimate (log intensity, higher = more binding, comparable within an allelic series); with SIX6 [12], 8.99 upbm affinity estimate (log intensity, higher = more binding, comparable within an allelic series). For the same sequence, the binding signal with SIX6 [13] was 9 upbm affinity estimate (log intensity, higher = more binding, comparable within an allelic series).
CGCTGCGC: the binding signal with SIX6 [1] was 8.99 upbm affinity estimate (log intensity, higher = more binding, comparable within an allelic series); in the test with SIX6 [2] it was 8.85 upbm affinity estimate (log intensity, higher = more binding, comparable within an allelic series); in the test with SIX6 [3], 8.98 upbm affinity estimate (log intensity, higher = more binding, comparable within an allelic series); with SIX6 [4], 8.98 upbm affinity estimate (log intensity, higher = more binding, comparable within an allelic series); with SIX6 [5] it was 8.92 upbm affinity estimate (log intensity, higher = more binding, comparable within an allelic series); with SIX6 [6] it was 8.96 upbm affinity estimate (log intensity, higher = more binding, comparable within an allelic series). Moreover, the binding signal with SIX6 [7] was 8.93 upbm affinity estimate (log intensity, higher = more binding, comparable within an allelic series); in the test with SIX6 [8], 9 upbm affinity estimate (log intensity, higher = more binding, comparable within an allelic series); with SIX6 [9], 9.06 upbm affinity estimate (log intensity, higher = more binding, comparable within an allelic series); in the test with SIX6 [10] it was 8.88 upbm affinity estimate (log intensity, higher = more binding, comparable within an allelic series); in the test with SIX6 [11], 9.02 upbm affinity estimate (log intensity, higher = more binding, comparable within an allelic series); with SIX6 [12], 8.93 upbm affinity estimate (log intensity, higher = more binding, comparable within an allelic series). Besides, the binding signal with SIX6 [13] is 8.95 upbm affinity estimate (log intensity, higher = more binding, comparable within an allelic series).
As for GTCCGGAC, the binding signal in the test with SIX6 [1] was 9.13 upbm affinity estimate (log intensity, higher = more binding, comparable within an allelic series); in the test with SIX6 [2], 8.97 upbm affinity estimate (log intensity, higher = more binding, comparable within an allelic series); with SIX6 [3] it was 8.97 upbm affinity estimate (log intensity, higher = more binding, comparable within an allelic series); with SIX6 [4], 9.02 upbm affinity estimate (log intensity, higher = more binding, comparable within an allelic series); in the test with SIX6 [5] it was 9.09 upbm affinity estimate (log intensity, higher = more binding, comparable within an allelic series); in the test with SIX6 [6], 9.15 upbm affinity estimate (log intensity, higher = more binding, comparable within an allelic series). Besides, the binding signal with SIX6 [7] was 9.08 upbm affinity estimate (log intensity, higher = more binding, comparable within an allelic series); with SIX6 [8] it was 9.27 upbm affinity estimate (log intensity, higher = more binding, comparable within an allelic series); with HOXA2 [14] it was 7.42 upbm affinity estimate (log intensity, higher = more binding, comparable within an allelic series); with SIX6 [9], 9.2 upbm affinity estimate (log intensity, higher = more binding, comparable within an allelic series); in the test with SIX6 [10], 9.14 upbm affinity estimate (log intensity, higher = more binding, comparable within an allelic series); with HOXA2 [15] it was 10.6 upbm affinity estimate (log intensity, higher = more binding, comparable within an allelic series). Also, the binding signal in the test with SIX6 [11] is 9.17 upbm affinity estimate (log intensity, higher = more binding, comparable within an allelic series); with SIX6 [12], 9.13 upbm affinity estimate (log intensity, higher = more binding, comparable within an allelic series); with SIX6 [13], 9.13 upbm affinity estimate (log intensity, higher = more binding, comparable within an allelic series); with HOXA2 [16] it was 10.6 upbm affinity estimate (log intensity, higher = more binding, comparable within an allelic series); with HOXA2 [17] it was 7.3 upbm affinity estimate (log intensity, higher = more binding, comparable within an allelic series).
As to ACGCCGGG, the binding signal is 9.17 upbm affinity estimate (log intensity, higher = more binding, comparable within an allelic series) with SIX6 [1]; 8.97 upbm affinity estimate (log intensity, higher = more binding, comparable within an allelic series) in the test with SIX6 [2]; 9.1 upbm affinity estimate (log intensity, higher = more binding, comparable within an allelic series) with SIX6 [3]; 8.92 upbm affinity estimate (log intensity, higher = more binding, comparable within an allelic series) in the test with SIX6 [4]; 9.17 upbm affinity estimate (log intensity, higher = more binding, comparable within an allelic series) with SIX6 [5]; 9.18 upbm affinity estimate (log intensity, higher = more binding, comparable within an allelic series) with SIX6 [6]. For the same sequence, the binding signal was 9.05 upbm affinity estimate (log intensity, higher = more binding, comparable within an allelic series) in the test with SIX6 [7]; 9.16 upbm affinity estimate (log intensity, higher = more binding, comparable within an allelic series) with SIX6 [8]; 9.21 upbm affinity estimate (log intensity, higher = more binding, comparable within an allelic series) with SIX6 [9]; 9.2 upbm affinity estimate (log intensity, higher = more binding, comparable within an allelic series) with SIX6 [10]; 9 upbm affinity estimate (log intensity, higher = more binding, comparable within an allelic series) with SIX6 [11]; 9.15 upbm affinity estimate (log intensity, higher = more binding, comparable within an allelic series) with SIX6 [12]. In the test with SIX6 [13], the binding signal was 9.16 upbm affinity estimate (log intensity, higher = more binding, comparable within an allelic series).

(Values after PMC11006913.)
